From PubChem BioAssay
Calls of active or inactive are those of the source.

Columns and labels:
Albumin (Bos taurus) = Albumin (Bos taurus) (UniProt P02769); experiment: compounds binding labelled BSA control protein – biochemical, small-molecule microarray, Alexa647 label, 635/667 nm fluorescence, artefact control for SMM control protein annotation, profiling panel (AID 1118); conditions: BSA-A647 binding, fluorescence 635 nm, higher = more signal;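 also: score merges 667 nm emission intensity and signal-to-noise per printed compound spot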
Sequence of Albumin (Bos taurus) (P02769 whole entry, looked up): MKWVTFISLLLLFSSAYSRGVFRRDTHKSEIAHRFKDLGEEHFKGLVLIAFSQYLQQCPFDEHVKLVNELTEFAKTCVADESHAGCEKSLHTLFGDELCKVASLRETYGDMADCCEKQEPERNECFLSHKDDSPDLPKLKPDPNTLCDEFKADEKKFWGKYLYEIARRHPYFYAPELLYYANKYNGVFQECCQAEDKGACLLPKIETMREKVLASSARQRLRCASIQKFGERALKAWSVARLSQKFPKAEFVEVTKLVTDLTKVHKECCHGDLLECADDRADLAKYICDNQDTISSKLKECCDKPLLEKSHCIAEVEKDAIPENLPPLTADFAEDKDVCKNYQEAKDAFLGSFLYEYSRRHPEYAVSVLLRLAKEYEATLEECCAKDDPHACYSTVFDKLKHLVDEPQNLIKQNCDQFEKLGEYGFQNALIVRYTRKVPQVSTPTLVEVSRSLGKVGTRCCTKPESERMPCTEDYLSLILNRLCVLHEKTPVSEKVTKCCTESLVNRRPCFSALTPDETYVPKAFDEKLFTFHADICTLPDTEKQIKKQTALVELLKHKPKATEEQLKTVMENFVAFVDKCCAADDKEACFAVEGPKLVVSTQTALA

[1] = probe aXIP binding to arrayed compounds – biochemical, NeuroSMM set, 635/667 nm fluorescence, primary screen (AID 1119); conditions: small-molecule microarray, higher = more signal, called active from +8 up or from −8 down;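 also: probe is the protein aXip251-270 applied at 1 µg/mL to compound-printed slides; binding of probe to printed compounds measured as 667 nm fluorescence plus signal to noise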
[2] = probe aNOTCH3 binding on compound microarray – biochemical, small-molecule microarray, 635/667 nm fluorescence, primary screen (AID 1120); conditions: higher = more signal;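 also: probe is a biotin-tagged antibody raised against NOTCH3 rather than NOTCH3 protein; score merges spot fluorescence near 667 nm with spot signal to noise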
[3] = probe aNOTCH2 binding on compound microarray – biochemical, small-molecule microarray, 635/667 nm fluorescence, primary screen (AID 1121); conditions: higher = more signal;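 also: score merges feature fluorescence read at 667 nm with its signal to noise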
[4] = biological target: Carbonic anhydrase 2 (Homo sapiens) (UniProt P00918); experiment: compounds binding carbonic anhydrase 2 – biochemical, small-molecule microarray, Alexa647-labelled CAII, profiling panel (AID 1122); conditions: CAII-A647 binding fluorescence, higher = more signal
[5] = COS7 lysate on small-molecule microarray, probe aHis, 635 nm (AID 1123); conditions: COS7 cell lysate, fluorescence, higher = more signal;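 also: z-score combines 667nm fluorescence intensity with signal-to-noise per printed compound spot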
[6] = probe aLAP1 signal on lysate-treated microarray – cell lysate, small-molecule microarray, COS7 lysate, primary screen (AID 1124); conditions: probe aLAP1, fluorescence, higher = more signal;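 also: lysate comes from COS7 cells expressing LAP1 and is applied at 0.3 µg/mL; score merges spot fluorescence near 667 nm with signal-to-noise over triplicate slides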
Sam68 (KHDRBS1) = experiment: compounds binding KHDRBS1 protein – biochemical, small-molecule microarray, 635 nm fluorescence, primary screen (AID 1125); conditions: higher = more signal;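 also: score merges 667 nm channel intensity with signal to noise over triplicate slides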
[7] = system: Chordin-like protein 2 (CHRDL2); experiment: compounds binding chordin-like 2 – biochemical, small-molecule microarray, 635 nm fluorescence, primary screen (AID 1126); conditions: fluorescence 635 nm, higher = more signal;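 also: printed compound slides probed with Chrdl2 protein at 4 µg/mL for 1 h at 4 C; score merges 667 nm emission intensity with signal to noise over three replicate slides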
[8] = biological target: Concanavalin-A (Canavalia ensiformis) (UniProt P02866); experiment: compounds binding concanavalin A lectin – biochemical, small-molecule microarray, Alexa647 label, 635 nm, artefact control for SMM control protein annotation, primary screen (AID 1127); conditions: ConA-A647 binding fluorescence, higher = more signal;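 also: z combines 667 nm emission intensity with signal-to-noise across three replicate slides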
Sequence of Concanavalin-A (Canavalia ensiformis) (P02866 whole entry, looked up): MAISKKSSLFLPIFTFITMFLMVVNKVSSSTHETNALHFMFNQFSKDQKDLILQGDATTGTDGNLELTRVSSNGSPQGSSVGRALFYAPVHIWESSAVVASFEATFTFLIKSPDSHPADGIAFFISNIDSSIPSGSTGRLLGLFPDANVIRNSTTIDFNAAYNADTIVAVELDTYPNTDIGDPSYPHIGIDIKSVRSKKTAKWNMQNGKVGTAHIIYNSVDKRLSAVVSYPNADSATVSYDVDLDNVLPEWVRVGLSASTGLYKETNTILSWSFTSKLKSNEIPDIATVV

[9] = compounds binding Alexa647 anti-His antibody – biochemical, small-molecule microarray, 635 nm fluorescence, artefact control for SMM control protein annotation, primary screen (AID 1128); conditions: higher = more signal;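 also: score merges feature fluorescence with signal-to-noise for each printed compound spot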
[10] = system: Human papillomavirus type 1a E7 protein (residues 1-88); experiment: HPV1a E7 small-molecule binders, primary screen, biochemical, small-molecule microarray, residues 1-88, 635 nm (AID 1129); conditions: small-molecule microarray binding, fluorescence 635 nm; higher = more signal
[11] = biological target: Focal adhesion kinase 1 (Homo sapiens) (UniProt Q05397); experiment: PTK2 protein binding on printed compound slides – biochemical, small-molecule microarray, 635/667 nm fluorescence, BSA, DTT, primary screen (AID 1130); conditions: 635 nm fluorescence, higher = more signal;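 also: composite of spot emission at 667 nm and signal to noise over triplicate slides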
Sequence of Focal adhesion kinase 1 (Homo sapiens) (Q05397 whole entry, looked up): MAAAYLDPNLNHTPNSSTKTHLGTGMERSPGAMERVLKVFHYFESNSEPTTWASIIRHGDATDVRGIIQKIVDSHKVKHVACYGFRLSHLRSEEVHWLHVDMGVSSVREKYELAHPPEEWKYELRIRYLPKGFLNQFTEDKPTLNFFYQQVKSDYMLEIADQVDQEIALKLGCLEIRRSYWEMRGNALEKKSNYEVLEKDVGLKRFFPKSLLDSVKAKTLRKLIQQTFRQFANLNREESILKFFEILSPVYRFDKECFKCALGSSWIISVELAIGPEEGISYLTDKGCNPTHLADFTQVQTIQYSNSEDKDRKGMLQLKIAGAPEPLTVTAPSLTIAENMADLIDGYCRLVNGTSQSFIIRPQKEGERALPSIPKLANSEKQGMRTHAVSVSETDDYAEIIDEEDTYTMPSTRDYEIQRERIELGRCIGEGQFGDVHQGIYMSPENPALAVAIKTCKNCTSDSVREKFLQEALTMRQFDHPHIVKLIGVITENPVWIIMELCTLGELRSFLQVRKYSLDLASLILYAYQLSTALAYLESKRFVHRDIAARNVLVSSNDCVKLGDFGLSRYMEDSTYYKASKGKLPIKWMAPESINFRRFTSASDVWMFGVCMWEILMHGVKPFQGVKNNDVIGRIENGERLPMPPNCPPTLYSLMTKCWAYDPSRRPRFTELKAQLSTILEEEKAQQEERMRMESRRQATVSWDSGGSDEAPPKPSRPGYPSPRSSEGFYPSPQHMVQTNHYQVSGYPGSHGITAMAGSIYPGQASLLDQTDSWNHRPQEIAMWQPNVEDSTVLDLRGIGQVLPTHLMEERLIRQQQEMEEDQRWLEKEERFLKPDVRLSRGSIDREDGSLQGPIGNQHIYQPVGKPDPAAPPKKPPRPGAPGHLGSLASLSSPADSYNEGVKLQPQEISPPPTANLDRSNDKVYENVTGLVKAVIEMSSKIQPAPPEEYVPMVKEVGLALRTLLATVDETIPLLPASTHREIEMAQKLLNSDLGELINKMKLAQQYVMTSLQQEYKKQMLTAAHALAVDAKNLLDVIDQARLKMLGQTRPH

[12] = system: Fibrinogen (Alexa647-labelled); experiment: Alexa647-fibrinogen binding to printed small molecules – biochemical, small-molecule microarray, 635/667 nm fluorescence, artefact control for SMM control-protein annotation, profiling panel (AID 1131); conditions: fibrinogen-A647 binding fluorescence, higher = more signal;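 also: z-score merges 667 nm fluorescence with per-spot signal-to-noise over triplicate slides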
[13] = biological target: Follistatin (Homo sapiens) (UniProt P19883); experiment: FST protein binding to printed compounds – biochemical, small-molecule microarray, 635/667 nm fluorescence, primary screen (AID 1132); conditions: 635 nm fluorescence, higher = more signal
Sequence of Follistatin (Homo sapiens) (P19883 whole entry, looked up): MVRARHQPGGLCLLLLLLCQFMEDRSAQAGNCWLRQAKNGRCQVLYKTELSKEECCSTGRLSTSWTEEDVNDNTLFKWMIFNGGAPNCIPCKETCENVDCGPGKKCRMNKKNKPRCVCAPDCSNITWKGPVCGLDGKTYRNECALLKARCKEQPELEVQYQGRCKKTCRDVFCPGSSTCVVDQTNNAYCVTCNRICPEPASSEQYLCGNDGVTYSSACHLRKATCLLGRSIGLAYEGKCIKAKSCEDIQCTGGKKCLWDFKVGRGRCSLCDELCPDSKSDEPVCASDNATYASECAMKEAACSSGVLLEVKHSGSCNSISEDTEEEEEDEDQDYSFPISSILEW

[14] = biological target: Fibroblast growth factor 2 (Homo sapiens) (UniProt P09038); experiment: basic fibroblast growth factor binding to printed compounds – biochemical, small-molecule microarray, 635/667 nm fluorescence, primary screen (AID 1133); conditions: FGF2, fluorescence 635/667, higher = more signal
Sequence of Fibroblast growth factor 2 (Homo sapiens) (P09038 whole entry, looked up): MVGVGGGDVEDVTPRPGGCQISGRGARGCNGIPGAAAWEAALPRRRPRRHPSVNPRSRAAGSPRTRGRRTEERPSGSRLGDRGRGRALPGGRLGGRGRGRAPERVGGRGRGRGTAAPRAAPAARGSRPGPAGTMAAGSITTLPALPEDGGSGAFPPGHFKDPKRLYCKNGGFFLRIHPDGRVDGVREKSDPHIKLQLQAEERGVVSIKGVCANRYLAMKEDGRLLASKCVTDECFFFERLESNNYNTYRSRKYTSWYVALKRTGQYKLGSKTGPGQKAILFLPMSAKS

[15] = JC-1 mitochondrial potential readout, lung cancer cells – cell-based, A549, JC-1 fluorescence, basal, 24 h, 100 nL, profiling panel (AID 1138); conditions: higher = more signal;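 also: A549 lung adenocarcinoma cells under basal conditions with no added stimulus; test concentration not given here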
Lefty1 = Lefty1 protein binding to printed compounds – biochemical, small-molecule microarray, 635/667 nm fluorescence, primary screen (AID 1139); conditions: fluorescence 635/667, higher = more signal
[16] = system: wheat germ agglutinin (Triticum aestivum), Alexa647-labelled; experiment: Alexa647-WGA lectin binding to printed small molecules – biochemical, small-molecule microarray, 635/667 nm fluorescence, artefact control for SMM control-protein annotation, profiling panel (AID 1140); conditions: WGA-A647 binding, 635 nm fluorescence, higher = more signal;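 also: score merges 667 nm feature emission with signal to noise over triplicate slides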
[17] = biological target: Luciferin 4-monooxygenase (Photinus pyralis) (UniProt P08659); experiment: inhibition of purified Photinus pyralis luciferase – biochemical, luminescence, purified enzyme, 2006 set, primary screen (AID 1141); conditions: purified firefly luciferase, SteadyGlo luminescence, 30 min; higher = more signal, called active from +8 up or from −8 down;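 also: cell-free assay with purified firefly luciferase at 100 ng per well in PBS; test concentration not given here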
Sequence of Luciferin 4-monooxygenase (Photinus pyralis) (P08659 whole entry, looked up): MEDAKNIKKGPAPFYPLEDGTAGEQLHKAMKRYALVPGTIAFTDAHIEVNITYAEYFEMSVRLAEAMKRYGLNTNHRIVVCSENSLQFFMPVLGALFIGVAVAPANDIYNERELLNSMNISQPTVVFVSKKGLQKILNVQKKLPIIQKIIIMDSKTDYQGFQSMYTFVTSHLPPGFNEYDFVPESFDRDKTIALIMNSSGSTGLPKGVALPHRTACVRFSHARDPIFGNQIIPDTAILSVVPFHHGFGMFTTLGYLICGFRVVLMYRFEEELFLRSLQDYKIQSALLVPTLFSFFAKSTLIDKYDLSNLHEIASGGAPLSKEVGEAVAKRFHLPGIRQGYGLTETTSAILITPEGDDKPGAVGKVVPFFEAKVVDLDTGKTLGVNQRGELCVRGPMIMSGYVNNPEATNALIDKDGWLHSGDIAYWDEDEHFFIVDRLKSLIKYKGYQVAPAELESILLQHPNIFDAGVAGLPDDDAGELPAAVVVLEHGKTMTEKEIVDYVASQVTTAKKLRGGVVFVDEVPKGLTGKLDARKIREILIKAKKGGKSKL

| Structure (SMILES) | composite z-score (Albumin (Bos taurus)) | composite Z-score [1] | composite z-score [2] | composite z-score [3] | composite z-score [4] | composite z-score [5] | composite z-score [6] | composite z-score (Sam68 (KHDRBS1)) | composite z-score [7] | composite z-score [8] | composite z-score [9] | composite z-score [10] | composite z-score [11] | composite z-score [12] | composite z-score [13] | composite z-score [14] | z-score [15] | composite z-score (Lefty1) | composite z-score [16] | z-score [17] |
| --- | --- | --- | --- | --- | --- | --- | --- | --- | --- | --- | --- | --- | --- | --- | --- | --- | --- | --- | --- | --- |
| COCCOC(=O)N1C(=O)[C@@]2(c3ccccc31)[C@H](C(=O)N1CCCCCCC1)[C@H]1C(=O)O[C@H](c3ccccc3)[C@H](c3ccccc3)N1[C@@H]2c1ccc(O)cc1 | 0.816 | 4.39 (inactive) | 2 | 0.95 | 0.608 | 3.97 | 2.11 | 1.3 | 1.41 | 1.03 | 0.578 | 1.21 | 1.01 | 0.842 | 1.41 | 1.74 | 0.0314 | 1.69 | 1.25 | 0.047 (inactive) |
| CN1C(=O)C2C=CC(C(O)c3ccc(-c4ccccc4)s3)N(Nc3ccccc3)C2C1=O (stereo not given) | 0.945 | 0.498 (inactive) | 0.403 | 0.135 | 0.714 | 1.94 | 0.32 | 1.24 | -0.121 | 1.15 | 1.33 | 1.19 | 0.283 | 0.96 | 1.12 | -0.0002 | 0.5 | -0.304 | 1.07 | 0.17 (inactive) |
| C#CCN([C@H](/C=C/C1CC1)[C@@H](O)Cc1ccccc1)[C@@H](Cc1ccccc1)C(=O)OC | -0.578 | -0.232 (inactive) | 0.15 | -0.164 | -0.179 | -0.485 | -0.454 | 0.0511 | 0.686 | -0.249 | 0.482 | -0.517 | -0.113 | -0.408 | 0.794 | -0.182 | 3.47 | 0.683 | -0.34 | 0.778 (inactive) |
| C=CC[C@@]1(C(=O)N(C)C)N=C(c2ccc(OCCCO)cc2)O[C@@H]1c1ccccc1 | 0.434 | -0.593 (inactive) | 0.315 | 0.182 | 0.644 | 2.59 | 1.01 | -0.108 | 0.0028 | 0.148 | 2.63 | 1.24 | 0.356 | 0.3 | 0.0236 | 0.298 | -0.324 | -0.68 | 1.02 | 0.213 (inactive) |
| C=CCNC(=O)[C@@H]1[C@H]2C(=O)O[C@H](c3ccccc3)[C@H](c3ccccc3)N2[C@H](c2ccc(O)cc2)[C@@]12C(=O)Nc1ccc(C#CC3(O)CCCCCC3)cc12 | -0.277 | 0.156 (inactive) | 0.39 | -0.179 | 0.653 | 1.04 | 0.107 | -0.133 | 0.227 | -0.197 | 0.906 | 0.596 | 1.31 | -1.37 | 0.726 | 0.749 | -0.9 | 0.304 | -0.321 | 0.27 (inactive) |
| CC=CC(O)C1C=CC2C(=O)N(C)C(=O)C2N1NC(=O)OC(C)(C)C (stereo not given) | 1.03 | 0.397 (inactive) | 0.0687 | -0.173 | 0.774 | 0.439 | 0.826 | -0.0008 | 0.204 | 0.0815 | 0.831 | 0.347 | -0.116 | 0.516 | 0.767 | 0.812 | -0.559 | 0.0938 | 0.838 | -0.645 (inactive) |
| CC1CC/C=C\[C@H]2OC34C=CCN(c5ccc(Cl)cc5)C(=O)[C@H]3N(CCCO)C(=O)[C@]4(C)C2C(=O)O1 (stereo not given in full) | 0.784 | 0.182 (inactive) | -0.235 | -0.18 | 0.931 | -0.42 | 0.569 | -0.38 | -1.39 | -0.749 | -0.567 | -0.796 | -0.444 | -1.67 | -0.6 | -1.2 | 0.58 | -0.157 | -1.34 | -0.0112 (inactive) |
| CCCC[C@@H](O)C1=C(COC)Cn2c(=O)n(-c3ccccc3)c(=O)n2[C@H]1CO | -0.0338 | 0.0894 (inactive) | -0.0967 | -0.166 | -0.469 | -0.162 | 0.0924 | -0.532 | -0.0073 | -0.698 | 0.0209 | -0.155 | -0.109 | 0.894 | -0.266 | 0.0646 | -0.239 | -0.0726 | 0.858 | -1.65 (inactive) |
| CC(C)C[C@@H]1NC(=O)[C@@H]2C[C@H](C(=O)O)[C@H](c3ccc(O)cc3)N2C1=O | -1.01 | 0.102 (inactive) | 0.0488 | -0.106 | 0.558 | 0.68 | 0.186 | 1.31 | 1.15 | 1.21 | 2.41 | 1.13 | 0.6 | 0.878 | 1.37 | 1.49 | 0.892 | 1.04 | 0.938 | -2.98 (inactive) |
| CO[C@H]1O[C@H](CO)[C@@H](OC(=O)Nc2ccc(C(F)(F)F)cc2)[C@H](OC(=O)Nc2ccccc2-c2ccccc2)[C@@H]1OC(=O)Nc1ccccc1-c1ccccc1 | 0.816 | 0.0336 (inactive) | 0.387 | -0.0496 | 0.647 | 2.21 | 0.818 | 1.29 | 0.102 | 1.15 | 2.01 | 1.1 | 0.799 | 0.911 | 1.3 | 0.697 | 0.284 | 1.08 | 1.04 | 0.798 (inactive) |
